The source of these data is PubChem BioAssay.

Molecules are shown by their SMILES.

The target of the experiment is Torsin-1A-interacting protein 1 (Homo sapiens) (UniProt Q5JTV8). In words: compound microarray binding of lysate hLAP1 – cell lysate, small-molecule microarray, COS7 lysate, 635/667 nm fluorescence, primary screen (AID 1116). The conditions noted are these: 635 nm fluorescence, higher = more signal.
Sequence of Torsin-1A-interacting protein 1 (Homo sapiens) (Q5JTV8 whole entry, looked up): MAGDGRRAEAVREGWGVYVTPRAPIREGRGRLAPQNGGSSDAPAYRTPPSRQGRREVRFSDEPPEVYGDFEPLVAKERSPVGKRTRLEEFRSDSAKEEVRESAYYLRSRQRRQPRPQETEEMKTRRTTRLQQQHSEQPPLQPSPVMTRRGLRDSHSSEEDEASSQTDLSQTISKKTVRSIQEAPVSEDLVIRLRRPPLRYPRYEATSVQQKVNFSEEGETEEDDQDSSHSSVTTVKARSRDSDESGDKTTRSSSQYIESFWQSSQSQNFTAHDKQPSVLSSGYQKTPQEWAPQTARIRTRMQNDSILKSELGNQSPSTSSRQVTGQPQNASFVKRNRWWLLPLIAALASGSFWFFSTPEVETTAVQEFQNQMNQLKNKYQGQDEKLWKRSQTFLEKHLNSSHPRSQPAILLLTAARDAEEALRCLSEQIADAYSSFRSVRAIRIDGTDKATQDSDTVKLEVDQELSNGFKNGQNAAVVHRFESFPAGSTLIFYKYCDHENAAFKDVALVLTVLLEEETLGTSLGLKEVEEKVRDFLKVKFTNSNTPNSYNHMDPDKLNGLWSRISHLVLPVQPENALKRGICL
Consider `CC(C)(C)N1CC=CC23O[C@@H]4/C=C\CCCOC(=O)C4[C@H]2C(=O)N(CCCO)[C@@H]3C1=O` (stereo partly specified), for which the composite z-score was -1.37.
The molecule `Cc1ccc(S[C@]2(C(=O)NCCCN(C)C)CC(=O)N(C3Cc4ccccc4C3)[C@@H]2c2ccc(CO)cc2I)cc1` had a composite z-score of 0.157.
To `CCOc1cc(C(O)C2C=CC3C(=O)N(c4ccccc4)C(=O)C3N2Nc2ccccc2F)ccc1O` (stereo unspecified) belongs -0.321; to `Cc1ccc(F)cc1S(=O)(=O)N[C@H]1CCN(Cc2ccc(OC(C)C)cc2)C1`, 0.228; to `COC(=O)C(CC#Cc1ccc2c(c1)[C@]1(C(=O)N2)[C@H](c2ccc(OCCO)cc2)N2[C@H](c3ccccc3)[C@H](c3ccccc3)OC(=O)[C@H]2[C@@H]1C(=O)N1CCCCCCC1)C(=O)OC`, 4.91.
The molecule `[N-]=[N+]=Nc1ccccc1C[C@]1(C(=O)N2CCOCC2)N=C(c2ccc(OCCCO)cc2)O[C@H]1c1ccccc1N=[N+]=[N-]` displayed a composite z-score of 1.9.
As for `O=C(NC1CC1)[C@@H]1c2ccccc2C(=O)N(Cc2ccc(OC(F)(F)F)cc2)[C@H]1c1ccc(CO)cc1`, the composite z-score was -0.436.
For `CN(C)CCCC[C@@H]1NC(=O)[C@H]2C[C@@H](C(=O)O)[C@@H](c3ccc(O)cc3)N2C1=O`, the composite z-score worked out at 4.54.
To `CO[C@H]1O[C@H](CO)[C@@H](OC(=O)Nc2ccccc2)[C@H](OC(=O)Nc2ccccc2)[C@H]1OC(=O)Nc1ccccc1` belongs 1.75; to `[N-]=[N+]=NCc1ccccc1[C@@H]1OC(c2ccc(OCCCO)cc2)=N[C@]1(Cc1ccccc1N=[N+]=[N-])C(=O)O`, 0.697; to `CC(C)=CCCC(C)=CC(O)C1C=CC2C(=O)NC(=O)C2N1Nc1ccc(Cl)cc1Cl` (stereo unspecified), 1.17.
